High-throughput results deposited in PubChem BioAssay by National Center for Advancing Translational Sciences (NCATS).
VDR inh: blocks the human vitamin D receptor. P11473. VDR-SRC2-3 peptide fluorescence polarization, 2 h. Potency, µM, without a hit: max response, negative = inhibition, most hits filed as inhibitors. hit rate 0.93% among 400,000; also: potency is read from the fitted curve at half-maximal effect
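Signal is fluorescence polarization, reporting how far test compounds block the interaction of VDR with the SRC2-3 coregulator peptide after a 2 h room-temperature incubation.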
PI4K2A block: PI4K2A (human) kinase inhibition; hit rate 0.13% among 420,000; Q9BTU6; purified PI4K2A, ADP-Glo luminescence, 1 h; stronger effect = lower value; activity change, negative = inhibition, % at 76.9 µM; in the data active = activity change below about -50%; inconclusive = mostly about -30% to -49%;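 also: -100% = wells without enzyme as full effect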
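In this quantitative HTS, ADP production by PI4K2A was quantified luminescently after 1 h at ambient temperature; 100 microM adenosine served as plate-quality control.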
GCN5L2 inh: GCN5L2 (KAT2A) acetyltransferase inhibition; GCN5L2 HAT assay, ThioGlo1 CoA-SH fluorescence; Potency, µM (series often up to 58.9 µM), for inactives: at the highest dose activity change, negative = inhibition, most hits filed as inhibitors; hit rate 0.21% among 390,000; AID 504327; also: potency is read from the fitted curve at half-maximal effect
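qHTS, 1536-well. 20nM enzyme, pH 7.5 HEPES/EDTA/Tween-20 buffer; 15 min compound preinc., RT. Start: 75uM H3(1-25), 70uM AcCoA, 50uM ThioGlo1. Read Ex340/Em540 at t=0 (autofluorescence flag) and t=20 min.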
GLS inhibitor: inhibitors of human glutaminase (GLS); O94925; GLS enzymatic activity, qHTS titration; Potency, µM (series often up to 45.5 µM), for the others: top-dose activity change, negative = inhibition, actives largely listed as inhibitors; hit rate 0.21% among 410,000; also: potency is read from the fitted curve at half-maximal effect
Target sequence (O94925 whole entry, looked up): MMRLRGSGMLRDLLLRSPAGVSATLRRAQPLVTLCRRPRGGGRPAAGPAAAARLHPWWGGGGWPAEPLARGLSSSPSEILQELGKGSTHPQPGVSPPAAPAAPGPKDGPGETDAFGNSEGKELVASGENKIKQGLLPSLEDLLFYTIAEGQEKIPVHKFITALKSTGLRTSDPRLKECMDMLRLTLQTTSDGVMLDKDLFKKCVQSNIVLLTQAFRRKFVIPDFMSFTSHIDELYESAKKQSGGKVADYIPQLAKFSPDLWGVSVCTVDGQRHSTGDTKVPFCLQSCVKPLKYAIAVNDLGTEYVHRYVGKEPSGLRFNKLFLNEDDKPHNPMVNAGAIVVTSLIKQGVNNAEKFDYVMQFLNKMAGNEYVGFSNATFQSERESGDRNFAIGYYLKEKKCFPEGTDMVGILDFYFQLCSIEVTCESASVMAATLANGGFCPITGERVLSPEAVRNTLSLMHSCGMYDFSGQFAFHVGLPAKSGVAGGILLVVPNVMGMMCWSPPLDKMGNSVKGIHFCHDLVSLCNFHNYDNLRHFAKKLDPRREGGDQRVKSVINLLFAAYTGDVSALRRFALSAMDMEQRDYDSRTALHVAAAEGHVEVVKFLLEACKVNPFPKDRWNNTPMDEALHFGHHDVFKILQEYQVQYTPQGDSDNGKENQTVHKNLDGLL
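Assay buffer: 45 mM KH2PO4 pH 8.2, 0.02% Tween-20. hKGA acts on L-glutamine (1 mM solution added); product glutamate is reported by an oxidase/peroxidase Amplex Red coupling, with fluorescence taken at baseline and 30 min.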
PLK1 PBD inh: blocks phosphopeptide binding to human PLK1 polo-box domain; P53350; hit rate 2.8% among 360,000; Potency, µM, inactives show max response, negative = inhibition, usual class: inhibitors; Plk1 PBD binding of FITC phosphopeptide, fluorescence polarization; also: potency is read from the fitted curve at half-maximal effect; series mostly up to about 57 µM; nearly all actives have a fitted effect of over 65% in size
Numbers without * were called inactive; u = inconclusive; x = not tested or not shown; [ ] = dose if it differs, or a comment. Most compounds without a hit are left out; they make up all but 3.1% or so of the library. Unless noted, calls follow the shape of the dose curve; as a rule, active = well fitted curve in the direction sought with a large enough effect; inconclusive = small, poorly fitted or top-dose-only effect, or another doubt; inactive = no such curve, though single readings can be large; an effect the other way counts as inactive or inconclusive. Unless noted, % is scaled to controls: 0 for no effect and ±100 for the full control effect.

SMILES | VDR inh | PI4K2A block | GCN5L2 inh | GLS inhibitor | PLK1 PBD inh
Cc1cc(Cl)ccc1OCC(=O)N(Cc1ccco1)Cc1ccccc1F | -7.4% | 0.6 | -8.3% | -2.9% | x
O=C(O)/C=C/c1ccc(S(=O)(=O)NCc2cccnc2)cc1 | u | 6.2 | -16.1% | -3.1% | 23.8µM*
Oc1ccc(N=Cc2ccc(-c3cccs3)s2)cc1 | 79.4µM* | -69.2* | u | 33.4% | -3.4%
CCC(C(=O)Nc1ccccc1N1CCCC1)c1ccccc1F (stereo unspecified) | x | -3.7 | x | x | x
CC(C)(C)OC(=O)N1CCC(c2cc(=O)n3[nH]cc(C(=O)NC4CCCC4)c3n2)CC1 | -0.7% | 3.0 | -10.6% | 6.3% | -21.8%
C=CCn1c(SCc2ccc(Cl)cc2)nc2c1c(=O)[nH]c(=O)n2C | -26.3% | 4.1 | 1.6% | -12.1% | -14.0%
CCOC(=O)Nc1ccc2c(c1)[C@@]1(CC(=O)N(CC(C)C)C1c1ccccc1)C(=O)N2C (stereo partly specified) | x | -4.2 | x | x | x
O=C(c1ccc(Cl)cc1Cl)N1CCc2ccccc21 | -13.7% | 2.9 | 1.1% | -2.6% | -4.2%
CCOc1ccc(C(=O)NC(=S)Nc2cccnc2)cc1[N+](=O)[O-] | u | 3.9 | -7.3% | u | 5.97µM*
O=C1CCCN2N=C(SCC(=O)Nc3ccc([N+](=O)[O-])cc3)SC2=N1 | u | 0.1 | -0.9% | -8.9% | 37.7µM*
CCOC(=O)c1cccc(NC(=O)c2cc3c(=O)n(Cc4ccccc4)ccc3nc2C)c1 | 11.3% | -3.0 | -0.1% | 3.4% | x
CC(C)C1Cc2c(sc3ncnc(NN)c23)CO1 (stereo unspecified) | 5.8% | -9.0 | -15.5% | 11.2µM* | -1.3%
CC1=NOC(=O)/C1=C/c1ccc(O)cc1 | u | -2.4 | -4.2% | -14.9% | 9.47µM*
CCc1nnc(NS(=O)(=O)c2ccc(NC(=S)NC(=O)/C=C/c3ccc(C(C)C)cc3)cc2)s1 | -8.9% | -4.4 | -26.8% | 20.4% | 21.2µM*
CC1CCCN(CCC(=O)c2ccc(Br)cc2)C1 (stereo unspecified) | 79.4µM* | 49.0 | -17.7% | -12.7% | 3.36µM*
Cc1ccc(C(=O)NCCn2cc(SCC(=O)Nc3cc(C)on3)c3ccccc32)cc1 | -4.7% | 2.7 | -8.4% | 2.7% | 1.0%
C/C(C=NNC(=O)CSc1nnc(-c2ccc(Cl)cc2)n1-c1ccc(C)cc1)=C\c1ccccc1 | x | -0.6 | x | x | x
Cc1ccc(-c2nnc(SCC(=O)Nc3ccc4c(c3)OCCO4)n2-c2ccc(Cl)cc2)cc1 | x | -7.3 | x | x | x
Cc1ccc(C2N=C(Nc3nc4ccccc4o3)NC3=C2C(=O)CC(C)(C)C3)cc1 (stereo unspecified) | -14.5% | x | x | x | x
CC(=O)O[C@@H]1C(=O)O[C@@H]2[C@H]1OC(=O)[C@@H]2OC(C)=O | x | -1.7 | x | x | x
Cc1ccc(-c2cc(C(=O)N3CCC(C)CC3)c3ccccc3n2)cc1 | 0.8% | 0.7 | -8.9% | -6.7% | -1.6%
O=C(O)c1ccc2c(ccc3nn(-c4ccc(/C=C/c5ccc(-n6nc7ccc8cc(C(=O)O)ccc8c7n6)cc5[S+](=O)([O-])[O-])c([S+](=O)([O-])[O-])c4)nc32)c1 | -20.2% | x | x | x | x
O=C1CC(SC(=S)C2CCCC2=O)C(=O)N1 (stereo unspecified) | x | -10.7 | x | -13.7% | 13.4µM*
CCOc1cc(NC(=O)c2ccccn2)c(OCC)cc1NC(=O)CC(C)C | -29.2% | -2.4 | -0.8% | 25.9% | 21.2µM*
O=C(Nc1ccc(Cl)cc1)C1CCCN1S(=O)(=O)c1cccc2cccnc12 (stereo unspecified) | x | -4.2 | x | x | x
SMILES | VDR inh | PI4K2A block | GCN5L2 inh | GLS inhibitor | PLK1 PBD inh
COCc1cc(C)nc(SCc2ccc(F)cc2)c1C#N | -27.5% | -22.3 | -3.3% | -1.9% | 23.8µM*
CCOc1ccccc1CNC(=O)CCn1c(=O)c2cccn2c2ccc(F)cc21 | 10.8% | 1.6 | -6.6% | 1.5% | x
COc1ccc(-n2c(N)c(C(=O)NCc3ccco3)sc2=S)cc1 | -6.1% | 2.3 | -7.5% | 0.2% | -1.7%
O=C(NCc1ccc(F)cc1)c1cccc2c1C(=O)N(Cc1cccnc1)C2 | -4.2% | -0.5 | -6.8% | -0.3% | 26.7µM*
O=C1/C(=C\c2cccc(O)c2O)SC(=S)N1Cc1ccccc1 | -29.3% | -1.0 | 20µM* | 23.8% | 2.99µM*
CCSC[C@H](NC(=O)[C@H](C)N)C(=O)N[C@@H](CC(=O)O)C(=O)N[C@H](C(=O)N[C@@H](C)C(=O)N[C@H](C(=O)N[C@@H](CSCC)C(=O)N[C@H](C(=O)N[C@H](C(=O)N[C@@H](Cc1cnc[nH]1)C(=O)N[C@@H](CCCNC(=N)N)C(=O)N[C@@H](CC(C)C)C(=O)N[C@@H](C)C(=O)NCC(=O)N[C@@H](CC(C)C)C(=O)N[C@@H](CC(C)C)C(=O)N[C@@H](CO)C(=O)N[C@@H](CCCNC(=N)N)C(=O)N[C@@H](CO)C(=O)NCC(=O)NCC(=O)N[C@H](C(=O)N[C@H](C(=O)N[C@@H](CCCCN)C(=O)N[C@@H](CC(N)=O)C(=O)N[C@@H](CC(N)=O)C(=O)N[C@@H](Cc1ccccc1)C(=O)N[C@H](C(=O)N1CCC[C@H]1C(=O)N[C@H](C(=O)N[C@@H](CC(N)=O)C(=O)N[C@H](C(=O)NCC(=O)N[C@@H](CO)C(=O)N[C@@H](CCCCN)C(=O)N[C@@H](C)C(=O)N[C@@H](Cc1ccccc1)C(N)=O)C(C)C)[C@@H](C)O)C(C)C)C(C)C)C(C)C)[C@@H](C)O)C(C)C)[C@@H](C)O)[C@@H](C)O | 9.7% | x | -9.9% | x | x
c1ccc(-c2ccc(C3=Nn4c(nnc4-c4ccccn4)SC3)cc2)cc1 | x | 3.0 | x | x | x
Cn1ncc(S(=O)(=O)Cc2ccccc2)c(Br)c1=O | u | 4.9 | -20.3% | x | x
CSc1nc(N(CCO)CCO)c2sc3nc(-c4ccco4)c4c(c3c2n1)CCC4 | -11.4% | -56.3* | u | 7.08µM* | u
CCOc1ccc2nc(NC(=O)c3ccoc3C)sc2c1 | 8.3% | -83.4* | -7.0% | -1.9% | -15.9%
CC(=O)O[C@H](C)OC(=O)[C@@H](C)c1ccc(-c2ccccc2)c(F)c1 | x | x | x | -8.2% | x
Cn1c2nc3ccccc3c-2nc2ccccc21 | x | -4.4 | x | -7.9% | -6.8%
c1ccc(Cc2nn3c(-c4ccncc4)nnc3s2)cc1 | u | -1.7 | -5.8% | -28.6% | 23.8µM*
Clc1ccccc1-c1nnc2sc(-c3ccncc3)nn12 | u | -8.6 | -0.7% | 15.0% | 26.7µM*
COc1cc2c(cc1OC)C1O[C@](CCCCN3C(=O)c4ccccc4C3=O)(C2)Oc2c1c(=O)oc1ccccc21 | x | x | -10.4%[12.7 µM] | x | x
CC(=O)c1cc(O)c2ccccc2c1O | 31.6µM* | -18.8 | u | 6.5% | 5.32µM*
O=S1(=O)CC2c3ccc(F)cc3CN2CN1Cc1ccccc1 (stereo unspecified) | x | -5.1 | x | x | x
CC(C)(C)NC(=O)NC(=O)CN1CCN(Cc2ccccc2)CC1 | -3.3% | 5.2 | -3.5% | u | 29.9µM*
COc1ccccc1-c1nc(-c2ccccn2)no1 | 4.5% | -63.9* | -3.7% | 1.3% | 4.9%
